# Where “and” joins values, the source holds several entries; their conditions need not be identical. Equal entries are not always repeated. This is part of a sample that, as a whole, favours compounds with a hit. Of some 83,000 tested, about 20% had one in any assay.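 A percent growth of 40 corresponds to 60% growth inhibition; 0 means no net growth; -100 means all cells died. Active threshold: below 10.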 Calls of active or inactive are those of the source.
# Tested on: MDA-MB-468 breast
# Experiment: NCI-60 one-dose screen, 48 h (100 = growth as untreated, 0 = no growth, -100 = all killed)
# Settings: 10 µM unless noted
row,SMILES,growth
1,CSc1nc2[nH]ncc2c(=O)[nH]1,92.6% (inactive)
2,COc1ccc(-c2cc(-c3nnc(SCC(=O)Nc4ccc(C(C)=O)cc4)n3-c3ccccc3)c3ccccc3n2)cc1OC,111% (inactive)
3,C#Cc1cccc(Nc2nc3ccc([N+](=O)[O-])cc3nc2Nc2cccc(C#C)c2)c1,-45.9% (active)
4,CC(=N\N=C(N)N)/C(=N/N=C(N)N)c1ccccc1,39.6% (inactive)
5,Cc1[nH]c(C2CC(c3ccc(C(F)(F)F)c(F)c3)=NN2C)c(C)c1C(=O)NCC(F)(F)F (stereo not given),81.6% (inactive)
6,O=c1cc(-c2ccc(Cl)cc2)[nH]c2ccccc12,85.6% (inactive)
7,CC(O)(CC(=O)CC(=O)c1ccccc1)c1ccccc1 (stereo not given),94.9% (inactive) and 101% (inactive)
8,C[C@H]1[C@@H]2[C@H]3CC[C@@H]4[C@@]5(C)Cc6c([nH]c7ccccc67)C(C)(C)[C@@H]5CC[C@@]4(C)[C@]3(C)CC[C@]23CO[C@]1(C)[C@@H](C(=O)/C=C/c1ccccn1)C3,99.3% (inactive)
9,O=C(CSc1nnc(-c2ccc(Cl)cc2)o1)Nc1ccc(C(=O)/C=C/c2ccc(Cl)cc2)cc1,116% (inactive)
10,COc1cc(C)cc2oc3oc(=N)c(C(=O)c4ccccc4)cc3c(=O)c12,108% (inactive)
11,Cc1cc(N)ccc1-c1ccc(N)cc1C,97.5% (inactive)
12,O=C1c2c(c3c4ccccc4[nH]c3c3ccc4ccccc4c23)C(=O)N1CCN1CCOCC1,58.6% (inactive)
13,OCCN1CCN(CC/C=C2/c3ccccc3Sc3ccc(C(F)(F)F)cc32)CC1,68.4% (inactive)
14,CCN(CC)c1ccc(/C=N/NC(=O)CSc2nc3ccccc3c(=O)n2CCc2ccc(S(N)(=O)=O)cc2)c(O)c1,-7.72% (active)
15,CC1(C)OCC(COC(c2ccccc2)(c2ccccc2)c2ccccc2)O1 (stereo not given),109% (inactive)
16,O=C(O)c1ccc(CO)o1,103% (inactive)
17,Clc1ccccc1Nc1nnc(-c2ccncc2)s1,110% (inactive)
18,CC(C)(C)CC(C)(C)N(CSc1ccc(Cl)cc1)CSc1ccc(Cl)cc1,63.7% (inactive)
19,CC(C)(O)c1cccc(F)c1,93.8% (inactive)
20,N#CC(C#N)C(C#N)C#N,99.7% (inactive)

row,SMILES,growth
1,COc1cc(/C=C/c2cc(/C=C/c3ccc(O)c(OC)c3)n(C(N)=O)n2)ccc1O,-14.3% (active)
2,C=C(CNCCc1ccc(O)cc1)[C@@H]1CC[C@]2(CO)CC[C@]3(C)[C@H](CC[C@@H]4[C@@]5(C)CCC(N)C(C)(C)[C@@H]5CC[C@]43C)[C@@H]12 (stereo not given in full),-88.4% (active)
3,CC(C)N(CCNc1nc(C(Cl)(Cl)Cl)nc2cc(Cl)ccc12)C(C)C,-50% (active)
4,CC(C)OP(=O)(CCC(=O)c1c[nH]c2ccccc12)OC(C)C,107% (inactive)
5,CCCCCCCCCCCCCCCC1=NCC[N+]1(CCO)CCO,55.2% (inactive)
6,N=C(N)c1ccc(-c2ccc(-c3ccccc3)o2)cc1,-68.6% (active)
7,O=C(N/N=C/c1cc([N+](=O)[O-])ccc1O)c1cccc2ccccc12,-8.62% (active)
8,Cc1ccc(C(=O)Nc2ccc(CNCCN3CCOCC3)c(C(F)(F)F)c2)cc1C#Cc1cnc2cccnn12,-21% (active)
9,C/C(=N\NC(=O)Nc1ccccc1)c1nnn(-c2ccc([N+](=O)[O-])cc2)c1C,104% (inactive)
10,Cc1ccccc1NC(=O)N/C(N)=N/c1nc(-c2cccc([N+](=O)[O-])c2)cs1,6.27% (active)
11,CCCCSc1nnc(-c2ccc(-c3ccc(Cl)cc3)nc2C)o1,107% (inactive)
12,O=C(CCCCCCN1CC(=O)N2[C@@H](c3cccc(Cl)c3)c3[nH]c4ccccc4c3C[C@H]2C1=O)NO,47.2% (inactive)
13,O=C(/C=C1\C=CN(CCCCCCF)c2ccccc21)n1ccc2ccccc21,84.9% (inactive)
14,O=S(=O)(NC1c2ccccc2Oc2ccccc21)c1ccccc1,87.6% (inactive)
15,COc1ccc2nc3cc(Cl)ccc3c(NCCCNCCC(C)O)c2c1 (stereo not given),-54% (active)
16,CCN(CCO)CCC(=O)c1ccc([N+](=O)[O-])cc1,98.1% (inactive)
17,O=C1c2cccc3cccc(c23)C(=O)N1CCCCCCCCCCN1C(=O)c2cccc3cccc(c23)C1=O,112% (inactive)
18,Cc1ccc(C(SCC(N)C(=O)O)(c2ccccc2)c2ccc(C)cc2)cc1 (stereo not given),-1.71% (active)
19,Oc1[nH]c2ccc(Cl)cc2c1N=Nc1nc(N=Nc2c(O)[nH]c3ccc(Cl)cc23)nc(N2CCOCC2)n1,23.6% (inactive)
20,CCOC(=O)/C(=C/c1ccc([N+](=O)[O-])cc1)C(=O)c1ccccc1,21.3% (inactive)

# Source: PubChem BioAssay (NCI)
